Laboratory results as given in PubChem BioAssay AID1159580 (chemical genetic matrix, 2015).
“And” between values parts separate entries of the source, which are not always exact repeats. Equal values may be shown once. In all, about 5,500 compounds went through this assay and about 2,000 (36%) were called active. Inconclusive results (about 18%) are left out. Rule as the data show it: active = normalized growth mostly below about 0.91 (no sharp cut-off); inconclusive = no clear call, values can overlap the other calls; inactive = mostly above about 0.92. Some of the results follow.

Experiment: chemical genetic growth profiling, strain panel (AID 1159580);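 also: tested at 20 µM; growth read once vehicle control cultures reached saturation at 30 °C; 1 = growth at the plate median or of vehicle wells; lower values mean less growth of the strain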
Conditions: S. cerevisiae deletion strains, growth OD

Measured: normalized growth

O=C(N[C@@H](CO)[C@H](O)c1ccc([N+](=O)[O-])cc1)C(Cl)Cl
inactive: locus YAL013W, strain DEP1, active compounds read low 1 | locus YAL021C, strain ccr4, active compounds read low 1.01 | locus YAL026C, strain drs2, active compounds read low 1.03 | locus YAL030W, strain snc1, active compounds read low 0.999 | locus YBL061C, strain skt5, active compounds read low 0.995 | locus YBR009C, strain hhf1, active compounds read low 1.03 | locus YBR021W, strain FUR4, active compounds read low 1.03 | locus YBR023C, strain chs3, active compounds read low 1.02 | locus YBR171W, strain sec66, active compounds read low 1.02 | locus YBR229C, strain ROT2, active compounds read low 1 | locus YBR231C, strain swc5, active compounds read low 1.01 | locus YBR279W, strain paf1, active compounds read low 1.02 | locus YCL011C, strain gbp2, active compounds read low 1.02 | locus YCL016C, strain dcc1, active compounds read low 1.02 | locus YCL029C, strain bik1, active compounds read low 1.03 | locus YCL061C, strain MRC1, active compounds read low 0.998 | locus YCL069W, strain vba3, active compounds read low 1.02 | locus YCR088W, strain abp1, active compounds read low 1.02 | locus YDL005C, strain med2, active compounds read low 1 | locus YDL035C, strain GPR1, active compounds read low 0.997 | locus YDL040C, strain nat1, active compounds read low 1.01 | locus YDL074C, strain BRE1, active compounds read low 1.03 | locus YDL101C, strain DUN1, active compounds read low 1.01 | locus YDL134C, strain PPH21, active compounds read low 1 | locus YDL185W, strain tfp1, active compounds read low 1.01 | locus YDL192W, strain arf1, active compounds read low 1.01 | locus YDR001C, strain nth1, active compounds read low 1.02 | locus YDR069C, strain doa4, active compounds read low 1.02 | locus YDR101C, strain arx1, active compounds read low 1.01 | locus YDR137W, strain rgp1, active compounds read low 1.03 | locus YDR150W, strain NUM1, active compounds read low 0.997 | locus YDR159W, strain sac3, active compounds read low 0.982 | locus YDR162C, strain NBP2, active compounds read low 1 | locus YDR195W, strain ref2 1.09 | locus YDR297W, strain sur2, active compounds read low 1.02 | locus YDR318W, strain mcm21, active compounds read low 1.01 | locus YDR334W, strain swr1, active compounds read low 1 | locus YDR335W, strain msn5, active compounds read low 1.01 | locus YDR388W, active compounds read low 1.01 | locus YDR392W, strain spt3, active compounds read low 0.981 | locus YDR502C, strain sam2, active compounds read low 1.01 | locus YEL003W, strain gim4, active compounds read low 1.01 | locus YEL037C, strain rad23, active compounds read low 1.01 | locus YEL061C, strain CIN8 (second series), active compounds read low 1.02 | locus YEL061C, strain CIN8, active compounds read low 0.996 | locus YER015W, strain faa2, active compounds read low 1.02 | locus YER016W, strain bim1, active compounds read low 1.01 | locus YER110C, active compounds read low 1.01 | locus YER111C, strain swi4, active compounds read low 1.02 | locus YER155C, strain BEM2 (second series), active compounds read low 0.993 | locus YER155C, strain BEM2, active compounds read low 1 | locus YER167W, strain BCK2, active compounds read low 0.987 | locus YFR010W, strain ubp6, active compounds read low 1.02 | locus YGL078C, strain dbp3, active compounds read low 1 | locus YGL086W, strain mad1, active compounds read low 0.994 | locus YGL167C, strain pmr1, active compounds read low 1.01 | locus YGL173C, strain kem1, active compounds read low 1.03 | locus YGL227W, strain vid30, active compounds read low 1.04 | locus YGL240W, strain doc1, active compounds read low 0.983 | locus YGL248W, strain PDE1, active compounds read low 0.998 | locus YGL253W, strain hxk2, active compounds read low 1.03 | locus YGR078C, strain PAC10, active compounds read low 1.02 | locus YGR135W, strain pre9, active compounds read low 1.01 | locus YGR229C, strain SMI1, active compounds read low 0.994 | locus YGR252W, strain gcn5, active compounds read low 0.947 | locus YHR013C, strain ard1, active compounds read low 1.01 | locus YHR027C, strain rpn1, active compounds read low 1.02 | locus YHR030C, strain SLT2, active compounds read low 0.998 and 0.975 | locus YHR079C, strain IRE1 (second series), active compounds read low 1.02 | locus YHR079C, strain IRE1, active compounds read low 1 | locus YHR094C, strain hxt1, active compounds read low 1.01 | locus YHR129C, strain ARP1, active compounds read low 1.01 | locus YHR142W, strain chs7, active compounds read low 1.05 | locus YHR200W, strain rpn10, active compounds read low 1.01 | locus YIL066C, strain RNR3, active compounds read low 1.01 | locus YIL073C, strain SPO22, active compounds read low 0.964 | locus YIL125W, strain kgd1, active compounds read low 0.998 | locus YIR030C, strain dcg1, active compounds read low 1.01 | locus YJL092W, strain hpr5, active compounds read low 1.02 | locus YJL095W, strain BCK1 (second series), active compounds read low 1.02 | locus YJL095W, strain BCK1, active compounds read low 1.04 and 0.945 | locus YJL115W, strain asf1, active compounds read low 1.01 | locus YJL129C, strain trk1, active compounds read low 1.01 | locus YJL134W, strain LCB3, active compounds read low 1 | locus YJL154C, strain vps35, active compounds read low 1.03 | locus YJL164C, strain tpk1, active compounds read low 1.03 | locus YJL166W, strain qcr8, active compounds read low 1.02 | locus YJL168C, strain set2, active compounds read low 1.01 | locus YJL187C, strain SWE1 (second series), active compounds read low 1.02 | locus YJR043C, strain POL32, active compounds read low 1.03 | locus YJR066W, strain TOR1, active compounds read low 0.962
